Data taken from PubChem BioAssay (NCATS).
Inconclusive results are not listed. Unless noted, calls come from the whole dose curve; as a rule, active = well fitted curve in either direction with a large enough effect (not every such curve was filed as active); inconclusive = small, poorly fitted or top-dose-only effect, or another doubt; inactive = flat fitted curve, though single readings scatter.

Legend:
[1] = AP1 Signaling Pathway (AID 357); conditions: ME-180 AP-1-bla reporter, EGF-induced, beta-lactamase ratio, 5 h; at 17.2 µM (top of the series) unless noted;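 note: ME-180 reporter cells stimulated with EGF at its EC50 level; % is set by controls: 0 for no effect and ±100 for the full control effect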
Method in brief: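 Read-out was the 460nm/530nm emission ratio (excitation 405nm) after CCF4 loading for 2.5 hours at room temperature. Cells carried an AP-1-driven beta-lactamase reporter, were stimulated with EC50 EGF plus compound for 5 hours, and AC50 values came from titrations.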

[2] = Stat Signaling Pathway (AID 446); conditions: ME-180 (cervical carcinoma) SIE beta-lactamase reporter, IL-6 stimulated, 5 h; at 17.2 µM (top of the series) unless noted;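 note: ME-180 cervical cancer cells given 40 pM IL-6 alongside compound; SIE-controlled beta-lactamase reporter measured as 460/530 nm FRET emission ratio; % is set by controls: 0 for no effect and ±100 for the full control effect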
Method in brief: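 Normalization used AC90 stimulation (300 pM IL-6) and AC90 inhibition (125 nM pan-JAK inhibitor at 40 pM IL-6). The underlying signal is SIE-driven beta-lactamase in ME-180 cells after 5 h IL-6 exposure with compound.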

[3] = biological target: Glucocorticoid receptor (Homo sapiens) (UniProt P04150); test: GR-GFP Redistribution (AID 450;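 active = compounds whose dose series gives a full or clear partial fitted curve of increased nuclear translocation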; note: potency is the fitted concentration of half-maximal effect)
Sequence of Glucocorticoid receptor (Homo sapiens) (P04150 whole entry, looked up): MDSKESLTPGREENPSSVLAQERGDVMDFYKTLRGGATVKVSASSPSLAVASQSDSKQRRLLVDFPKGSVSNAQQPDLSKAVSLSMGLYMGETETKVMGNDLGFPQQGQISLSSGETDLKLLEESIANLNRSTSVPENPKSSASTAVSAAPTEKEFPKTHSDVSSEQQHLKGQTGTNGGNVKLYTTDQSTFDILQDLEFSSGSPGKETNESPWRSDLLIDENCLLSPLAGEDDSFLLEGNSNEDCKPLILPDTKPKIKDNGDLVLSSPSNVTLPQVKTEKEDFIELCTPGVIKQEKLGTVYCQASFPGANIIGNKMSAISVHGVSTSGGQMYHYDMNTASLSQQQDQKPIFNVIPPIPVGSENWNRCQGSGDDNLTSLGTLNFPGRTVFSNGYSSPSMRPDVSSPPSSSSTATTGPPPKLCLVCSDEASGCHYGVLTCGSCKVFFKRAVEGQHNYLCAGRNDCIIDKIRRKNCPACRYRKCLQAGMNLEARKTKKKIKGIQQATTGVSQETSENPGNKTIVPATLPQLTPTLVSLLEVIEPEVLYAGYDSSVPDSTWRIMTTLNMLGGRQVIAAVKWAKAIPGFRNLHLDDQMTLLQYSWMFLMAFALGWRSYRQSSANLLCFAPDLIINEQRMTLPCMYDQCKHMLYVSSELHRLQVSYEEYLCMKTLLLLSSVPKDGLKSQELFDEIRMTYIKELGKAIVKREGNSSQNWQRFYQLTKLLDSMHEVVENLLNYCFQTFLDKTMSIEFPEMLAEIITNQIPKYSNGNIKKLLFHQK

Cc1nc(NCc2ccccc2)c(C(N)=O)c2c1COC(C)(C)C2
inactive: activity change, negative = inhibition [1] 1.8% | activity, negative = inhibition [2] 6.9% | Potency [3] > 20.6 µM

CCCc1nc(N2CCOCC2)c(C#N)c2c1CCCC2
inactive: activity change, negative = inhibition [1] -22% | activity, negative = inhibition [2] -12.3% | Potency [3] > 20.6 µM

CCCCCCn1c(SCCN2CCOCC2)nc2c1c(=O)[nH]c(=O)n2C
inactive: activity change, negative = inhibition [1] -17.8% | activity, negative = inhibition [2] -0.329% | Potency [3] > 20.6 µM

COC(=O)CSc1nc2sc3c(c2c(=O)n1C1CCCCC1)CCN(C)C3
inactive: activity change, negative = inhibition [1] -11.2% | activity, negative = inhibition [2] -5.31% | Potency [3] > 20.6 µM

COc1cc2[nH]c3c(=O)n(CCN(C(C)C)C(C)C)cnc3c2cc1OC
inactive: activity change, negative = inhibition [1] -1.5% | activity, negative = inhibition [2] 6.66% | Potency [3] > 20.6 µM

CN1C2C=C3C(C#N)=C(N)C(C#N)(C#N)[C@@H](c4ccsc4)[C@@H]3C1CC2 (stereo partly specified)
inactive: activity change, negative = inhibition [1] 20.1% | activity, negative = inhibition [2] 3.71% | Potency [3] > 20.6 µM

Cc1nc(-c2cn[nH]c2)c2cc(C)oc2n1
inactive: activity change, negative = inhibition [1] -1.95% | activity, negative = inhibition [2] -3.87% | Potency [3] > 20.6 µM

COCCNC(=O)c1c(N)n(/N=C/c2cccs2)c2nc3ccccc3nc12
inactive: activity change, negative = inhibition [1] -0.395% | activity, negative = inhibition [2] 19.9% | Potency [3] > 20.6 µM

CCC(=O)Nc1nc2ccccc2n1Cc1ccccc1C
inactive: activity change, negative = inhibition [1] 28.7% | activity, negative = inhibition [2] 2.77% | Potency [3] > 20.6 µM

Cc1cccc(OCCN2CSC(=S)N(C)C2)c1
inactive: activity change, negative = inhibition [1] -16.7% | activity, negative = inhibition [2] -7.42% | Potency [3] > 20.6 µM

COc1ccccc1NC(=O)C1=C(C)NC(SCC(=O)c2ccc(C)cc2)=C(C#N)C1c1ccco1 (stereo unspecified)
inactive: activity change, negative = inhibition [1] -8.91% | activity, negative = inhibition [2] -6.63% | Potency [3] > 20.6 µM

CCOC(=O)CSC1=C(C#N)C(=O)NC2(CCCCC2)S1
inactive: activity change, negative = inhibition [1] -9.68% | activity, negative = inhibition [2] 8.1% | Potency [3] > 20.6 µM

CC(C)CNC(=O)c1c(N)n(/N=C/c2ccccn2)c2nc3ccccc3nc12
inactive: activity change, negative = inhibition [1] 14.9% | activity, negative = inhibition [2] 9.58% | Potency [3] > 20.6 µM

CCC(CC)c1nc2cc(OC)c(OC)cc2c(=O)o1
inactive: activity change, negative = inhibition [1] -1.43% | activity, negative = inhibition [2] -3.88% | Potency [3] > 20.6 µM

Cn1c(=O)c2c3c(sc2n2c(SCc4ccccc4)nnc12)CCCC3
inactive: activity change, negative = inhibition [1] -6.83% | activity, negative = inhibition [2] -27.8% | Potency [3] > 20.6 µM

C=CCNc1nnc(SC2CC(=O)N(c3ccc(OC)cc3)C2=O)s1 (stereo unspecified)
inactive: activity change, negative = inhibition [1] -11.6% | activity, negative = inhibition [2] -1.82% | Potency [3] > 20.6 µM

CCC12CN3CC(CC)(CN(C1)C3c1c(O)ccc3ccccc13)C2=O (stereo unspecified)
inactive: activity change, negative = inhibition [1] 2.68% | activity, negative = inhibition [2] -7.82% | Potency [3] > 20.6 µM

O=C(NCCN1CCCCC1)/C(=N\O)c1ccccc1
inactive: activity change, negative = inhibition [1] -7.56% | activity, negative = inhibition [2] -1.14% | Potency [3] > 20.6 µM

Fc1ccc2[nH]c3c(N4CCN(C5CCCCC5)CC4)ncnc3c2c1
inactive: activity change, negative = inhibition [1] 7.44% | activity, negative = inhibition [2] 16.1% | Potency [3] > 20.6 µM

O=C(CCN1CCc2ccccc21)c1ccc2c(c1)OCCO2
inactive: activity change, negative = inhibition [1] 7.14% | activity, negative = inhibition [2] 2.96% | Potency [3] > 20.6 µM

O=C(c1ccccc1F)N1CCC(N2CCCCCC2)CC1
inactive: activity change, negative = inhibition [1] -3.96% | activity, negative = inhibition [2] 2.78% | Potency [3] > 20.6 µM

CCOC(=O)c1nc2nc(C)c(Cl)c(=O)n2[nH]1
inactive: activity change, negative = inhibition [1] -6.21% | activity, negative = inhibition [2] 5.64% | Potency [3] > 20.6 µM

Cn1c(=O)c2c3c(sc2n2c(SCC(=O)c4ccc(Cl)cc4)nnc12)COC(C)(C)C3
inactive: activity change, negative = inhibition [1] -6.68% | activity, negative = inhibition [2] -0.164% | Potency [3] > 20.6 µM

CCn1cc(C(=O)NCCc2ccccc2)c(=O)c2cc(F)c(N3CCN(C)CC3)cc21
inactive: activity change, negative = inhibition [1] -9.7% | activity, negative = inhibition [2] -5.45% | Potency [3] > 20.6 µM

CCCC(C)n1[nH]c(=O)cc1N (stereo unspecified)
inactive: activity change, negative = inhibition [1] 11.2% | activity, negative = inhibition [2] 3.57% | Potency [3] > 20.6 µM

Cn1ccnc1C(O)c1ccc(OCc2ccccc2)cc1 (stereo unspecified)
inactive: activity change, negative = inhibition [1] -6.56% | activity, negative = inhibition [2] 2.08% | Potency [3] > 20.6 µM

CCOC(=O)/C=c1\s/c(=C(\C#N)C(=O)OCC)n(-c2ccccc2)c1=O
inactive: activity change, negative = inhibition [1] 2.08% | activity, negative = inhibition [2] -22.2% | Potency [3] > 20.6 µM

CC1(C)Cc2c(C#N)c(OCC(=O)c3ccccc3)nc(-c3ccoc3)c2CO1
inactive: activity change, negative = inhibition [1] 20.6% | activity, negative = inhibition [2] 12.9% | Potency [3] > 20.6 µM

CCC1(C)Cc2c(sc3c2c(=O)n(C)c2nnc(SCc4ccccc4)n32)CO1 (stereo unspecified)
inactive: activity change, negative = inhibition [1] -2.66% | activity, negative = inhibition [2] 1.36% | Potency [3] > 20.6 µM

O=S(=O)(c1ccccc1)N1CCC(N2CCCCCC2)CC1
inactive: activity change, negative = inhibition [1] 5.59% | activity, negative = inhibition [2] 4.98% | Potency [3] > 20.6 µM

C(=N\n1cnnc1)/c1ccccn1
inactive: activity change, negative = inhibition [1] 1.5% | activity, negative = inhibition [2] 7.02% | Potency [3] > 20.6 µM

Clc1ccc(-n2ncc3c(NCc4cccs4)ncnc32)cc1
inactive: activity change, negative = inhibition [1] 13.8% | activity, negative = inhibition [2] -14.7% | Potency [3] > 20.6 µM
